The structures appear in SMILES notation. Results filed as inconclusive are left out. Activity calls are given as the source filed them. Unless noted, the call rests on the fitted dose curve; in most records, active means well fitted curve in either direction with a large enough effect (not every such curve was filed as active); inconclusive means small, poorly fitted or top-dose-only effect, or another doubt; inactive means flat fitted curve, though single readings scatter.

Test [1] addresses Lysosomal acid glucosylceramidase (Homo sapiens) (UniProt P04062). As to the kind of experiment: Glucocerebrosidase-p2 (AID 348; in the data active means potency below about 10 µM; further: potency means the concentration at half of the fitted maximal effect). The following applies: purified GBA, blue fluorogenic substrate, 40 min. In a few lines: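 Compounds titrated from 0.6 nM upwards against 0.2 nM enzyme in pH 5.9 citric acid/KH2PO4, taurocholate, tween-20; blue fluorogenic substrate 80 uM, 40 min room temperature, stopped and read Ex 365/Em 440 for AC50.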

A short description of test [2]: AP1 Signaling Pathway (AID 357). Further: on the % scale 0 is the no-effect control and ±100 the full control effect. Conditions: ME-180 AP-1-bla reporter, EGF-induced, beta-lactamase ratio, 5 h; at 7.69 µM (top of the series) unless noted. Summed up:
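ME-180 cells with beta-lactamase reporter under AP-1 response element, stimulated with EC50 EGF; compounds tested in titration series, 5 h at 37 °C. CCF4 substrate added 2.5 h at room temperature; 460/530 nm emission ratio gave %activity and AC50.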

In test [3] the target is Cytochrome P450 1A2 (Homo sapiens) (UniProt P05177). As to the kind of experiment: p450-cyp1a2 (AID 410; calls by dose curve;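 further: -100% = full effect of reference inhibitor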). The following applies: recombinant CYP1A2, luciferin-ME demethylation, luminescence; series mostly up to 57 µM. In a few lines:
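Human CYP1A2 (20nM) demethylated Luciferin-ME at its Km (100uM) in 100mM KPO4. After 10 min compound preincubation, NADPH regeneration ran the reaction 60 min at room temperature. Luciferin was read by luminescence, normalized to 57 uM furafylline.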

A short description of test [4]: NFAT Signaling Pathway (AID 444).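 Further: carbachol stimulus at about its EC50 of 1 µM final; on the % scale 0 is the no-effect control and ±100 the full control effect.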 The following applies: Jurkat NFAT-bla M1, carbachol, beta-lactamase ratio, 5 h; at 7.69 µM (top of the series) unless noted. Summed up: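 Jurkat cells with NFAT-driven β-lactamase reporter and co-expressed M1 receptor, stimulated with carbachol (final 1 uM, ~EC50), compound titration, 5 h at 37 °C. CCF4 loaded 1 h at RT; 460/530 nm ratio gave %activity and AC50.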

Test [5] can be described thus: Stat Signaling Pathway (AID 446).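 Further: ME-180 cervical cancer cells given 40 pM IL-6 alongside compound; SIE-controlled beta-lactamase reporter measured as 460/530 nm FRET emission ratio; on the % scale 0 is the no-effect control and ±100 the full control effect.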 Conditions: ME-180 SIE beta-lactamase reporter, IL-6 stimulated, 5 h; at 7.69 µM (top of the series) unless noted. Summed up: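 Screening format detects activators and inhibitors alike: ME-180 SIE-bla cells stimulated at 40 pM IL-6 for 5 hrs with compound, then dual-emission beta-lactamase read at 405 nm excitation.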
Test [6] addresses Glucocorticoid receptor (Homo sapiens) (UniProt P04150). As to the kind of experiment: GR-EFC Redistribution (AID 451; calls by dose curve; further: potency means the concentration at half of the fitted maximal effect). The following applies: CHO-K1 GR-EFC translocation, beta-gal luminescence, 2 h. In a few lines:
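CHO-K1 cells expressing nuclear EA and GR-ED fragments of b-gal; compounds titrated up to 46 uM final, 2 h at 37 C. GR nuclear translocation read as complemented b-gal luminescence after 1 h RT detection.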

Test [7] deals with Mitogen-activated protein kinase 10 (Mus musculus) (UniProt Q61831). As to the kind of experiment: JNK3 AlphaScreen Assay (AID 530).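 Further: kinase came from lysate of stimulated human HepG2 cells; signal reports phosphorylation of biotinylated GST-cJun 1-79 at Ser73 with 10 µM ATP; on the % scale 0 is the no-effect control and ±100 the full control effect.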 The following applies: JNK3 lysate, c-Jun phosphorylation; series mostly up to 57.1 µM. In a few lines: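 qHTS format: compounds tested as titrations against IL-1beta/TNF-alpha-activated HepG2 lysate JNK3 with biotin-GST-cJun substrate and 10 uM ATP at room temperature. Loss of anti-phospho-cJun AlphaScreen signal indicates inhibition.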

Test [8] has as its target 3',5'-cyclic-AMP phosphodiesterase 4B (Homo sapiens) (UniProt Q07343). Nature of the test: qHTS Assay for Inhibitors of PDE-IV (AID 607; active means well fitted activation curve with a large enough effect in the main read-out, with a control signal flat, not every such curve was filed as active; further: % of control where 0% means no effect). The following applies: HEK293 ACTOne CNG channel cells, membrane potential fluorescence; series mostly up to 22.9 µM. Summed up: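 The readout is membrane depolarisation from a cAMP-sensing CNG channel, detected with a potential dye at ex 535/em 590. Cells were HEK293-derived (endogenous PDE-IV) at 1000 cells/well, titrated up to 22.9 uM final.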
In general terms: In qHTS, concentration-response curves come from the screen itself.

Test [9] is described as follows: qHTS Assay for Lipid Storage Modulators (AID 1519; calls by dose curve). The following applies: Drosophila S3 cells, BODIPY lipid droplet/cell ratio, laser cytometry, cells loaded with oleic acid; for activity change, negative = inhibition: at 57.5 µM (top of the series). Summed up: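 Cells seeded at 5,000 per well were treated with compounds over a concentration series and loaded with oleic acid (400 uM, as added). Lipid droplet fluorescence (488 nm excitation, 500-530 nm channel) was read by laser-scanning cytometry and normalized to 20 uM Triacsin C.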

Test [10] is described as follows: Primary qHTS for small molecule stabilizers of the endoplasmic reticulum resident proteome: Secreted ER Calcium Modulated Protein (SERCaMP) assay (AID 1508630; active means well fitted inhibition curve with a large enough effect; further: on the % scale 0 is the no-effect control and ±100 the full control effect). The following applies: SH-SY5Y GLuc-SERCaMP (Gaussia luciferase released on ER calcium loss) secretion, thapsigargin, luminescence; series mostly up to 38.4 µM. In a few lines:
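GLuc-SERCaMP-expressing SH-SY5Y cells, pretreated 16 h with compound, are challenged with thapsigargin to empty ER calcium stores; after 4 h, coelenterazine is added directly to the medium and luminescence is imaged.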

Where [11] appears, read: measured here: cell count channel max response.
Where [12] appears, read: measured here: lipid channel max response.

Sequence of Glucocorticoid receptor (Homo sapiens) (P04150 whole entry, looked up, the tested form may be a part): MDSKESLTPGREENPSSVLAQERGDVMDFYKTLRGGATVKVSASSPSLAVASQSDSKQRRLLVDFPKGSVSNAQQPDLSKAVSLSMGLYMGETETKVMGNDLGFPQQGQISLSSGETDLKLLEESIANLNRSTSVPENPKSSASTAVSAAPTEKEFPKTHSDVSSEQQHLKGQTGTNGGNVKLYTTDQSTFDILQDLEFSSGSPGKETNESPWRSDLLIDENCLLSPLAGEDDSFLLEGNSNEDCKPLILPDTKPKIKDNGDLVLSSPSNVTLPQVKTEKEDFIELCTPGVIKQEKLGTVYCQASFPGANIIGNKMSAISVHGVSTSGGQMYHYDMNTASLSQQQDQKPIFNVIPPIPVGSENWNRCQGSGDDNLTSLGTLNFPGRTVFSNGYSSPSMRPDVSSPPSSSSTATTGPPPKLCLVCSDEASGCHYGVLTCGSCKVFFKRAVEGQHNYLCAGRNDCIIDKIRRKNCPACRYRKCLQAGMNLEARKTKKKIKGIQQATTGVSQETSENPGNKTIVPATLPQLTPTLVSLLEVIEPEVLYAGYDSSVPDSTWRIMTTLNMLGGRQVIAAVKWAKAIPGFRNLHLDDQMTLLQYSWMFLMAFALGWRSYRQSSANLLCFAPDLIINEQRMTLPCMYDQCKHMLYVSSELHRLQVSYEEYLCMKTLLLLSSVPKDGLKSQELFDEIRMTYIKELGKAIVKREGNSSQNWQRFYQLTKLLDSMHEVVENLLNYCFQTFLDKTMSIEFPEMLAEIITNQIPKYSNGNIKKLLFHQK
Sequence of Lysosomal acid glucosylceramidase (Homo sapiens) (P04062 whole entry, looked up): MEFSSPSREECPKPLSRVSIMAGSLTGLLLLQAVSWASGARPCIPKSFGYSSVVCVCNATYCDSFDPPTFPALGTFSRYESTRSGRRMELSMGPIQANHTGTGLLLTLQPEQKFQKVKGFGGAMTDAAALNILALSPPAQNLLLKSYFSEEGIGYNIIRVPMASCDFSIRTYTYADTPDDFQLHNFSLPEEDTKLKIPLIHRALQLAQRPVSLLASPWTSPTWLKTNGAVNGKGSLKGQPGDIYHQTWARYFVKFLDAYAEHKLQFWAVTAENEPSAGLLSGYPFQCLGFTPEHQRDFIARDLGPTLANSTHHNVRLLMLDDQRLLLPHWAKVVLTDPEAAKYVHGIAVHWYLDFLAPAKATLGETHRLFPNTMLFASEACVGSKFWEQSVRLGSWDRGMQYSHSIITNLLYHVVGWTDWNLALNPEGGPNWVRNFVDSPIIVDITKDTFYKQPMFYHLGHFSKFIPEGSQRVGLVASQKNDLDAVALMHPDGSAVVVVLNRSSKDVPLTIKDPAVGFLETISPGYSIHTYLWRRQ
Sequence of Cytochrome P450 1A2 (Homo sapiens) (P05177 whole entry, looked up): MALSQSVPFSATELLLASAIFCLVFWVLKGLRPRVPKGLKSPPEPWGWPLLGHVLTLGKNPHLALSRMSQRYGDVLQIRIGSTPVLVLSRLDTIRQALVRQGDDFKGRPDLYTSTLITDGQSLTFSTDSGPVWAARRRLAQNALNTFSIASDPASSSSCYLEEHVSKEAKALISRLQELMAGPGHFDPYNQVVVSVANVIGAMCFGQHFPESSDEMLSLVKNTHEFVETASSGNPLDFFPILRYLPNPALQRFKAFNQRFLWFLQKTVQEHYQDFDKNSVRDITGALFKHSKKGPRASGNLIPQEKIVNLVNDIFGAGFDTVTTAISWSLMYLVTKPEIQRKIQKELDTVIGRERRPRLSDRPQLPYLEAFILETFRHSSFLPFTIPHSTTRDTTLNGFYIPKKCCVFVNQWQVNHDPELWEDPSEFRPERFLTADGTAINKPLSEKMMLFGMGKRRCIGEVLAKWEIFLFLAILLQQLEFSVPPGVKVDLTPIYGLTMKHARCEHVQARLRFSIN
Sequence of 3',5'-cyclic-AMP phosphodiesterase 4B (Homo sapiens) (Q07343 whole entry, looked up): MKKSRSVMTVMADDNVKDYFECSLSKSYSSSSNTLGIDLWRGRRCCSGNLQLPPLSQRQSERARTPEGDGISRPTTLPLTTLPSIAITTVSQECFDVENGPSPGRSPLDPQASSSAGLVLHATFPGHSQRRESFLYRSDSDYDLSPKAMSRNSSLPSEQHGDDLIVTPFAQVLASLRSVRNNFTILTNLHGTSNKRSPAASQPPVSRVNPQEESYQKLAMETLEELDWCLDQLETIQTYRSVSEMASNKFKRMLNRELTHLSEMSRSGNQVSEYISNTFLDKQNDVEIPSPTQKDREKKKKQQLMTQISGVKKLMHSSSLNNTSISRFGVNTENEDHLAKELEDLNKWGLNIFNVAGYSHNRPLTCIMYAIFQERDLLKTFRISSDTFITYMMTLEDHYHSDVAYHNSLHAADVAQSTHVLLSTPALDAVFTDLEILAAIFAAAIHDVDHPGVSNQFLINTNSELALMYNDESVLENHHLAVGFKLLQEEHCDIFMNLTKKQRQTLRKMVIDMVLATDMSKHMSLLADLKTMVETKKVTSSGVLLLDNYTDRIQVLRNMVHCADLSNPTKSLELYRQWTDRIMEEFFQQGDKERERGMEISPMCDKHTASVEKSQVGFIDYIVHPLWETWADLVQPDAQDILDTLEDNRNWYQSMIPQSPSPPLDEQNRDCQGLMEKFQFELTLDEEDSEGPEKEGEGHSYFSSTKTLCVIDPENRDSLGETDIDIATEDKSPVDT

For `COc1ccc(NC(=O)N2CC3(CCN(C(=O)c4ccco4)CC3)C2)cc1`, the Potency in test [1] is > 11.4 µM (inactive); in test [6] it was > 46 µM (inactive). The activity change, negative = inhibition was -4.09% (inactive) in test [2], 3.69% (inactive) in [4] and 5.26% (inactive) in test [9]. In addition, the Potency entry in test [3], in [8] and in test [10] was “inactive” in each case. Besides, the activity, negative = inhibition in test [5] was -3.56% (inactive). Further, the compound was called inactive in test [7]. Further, the max response in [9] (setting [11]) stood at 0.813%; in [9] (setting [12]) it was 8.8%.
Turning to `COCC(=O)N1CCC2(CC1)CN(C(=O)Nc1cccc(F)c1)C2`, the Potency in test [1] is > 11.4 µM (inactive); in test [6] it was > 46 µM (inactive). Further, the results for the activity change, negative = inhibition in test [2], in test [4] and in [9] were -27.6% (inactive), 9.78% (inactive) and 8.39% (inactive), respectively. The Potency entry in test [3], in test [8] and in test [10] was “inactive” in each case. Besides, the activity, negative = inhibition in [5] is -2.66% (inactive). Further, the outcome in test [7] was inactive. Besides, the max response in test [9] (setting [11]) came to 17.5%; in test [9] (setting [12]), 29%.
Turning to `COC(=O)N1CCC2(CCN(Cc3nccs3)CC2)CC1`, the Potency in test [1] is > 11.4 µM (inactive); in test [6] it was > 46 µM (inactive). The values for the activity change, negative = inhibition in [2], in test [4] and in test [9] were -10.7% (inactive), -25.8% (inactive) and 2.86% (inactive), respectively. Besides, the Potency entry in [3], in test [8] and in [10] was “inactive” each time. Also, the activity, negative = inhibition in [5] was 0.339% (inactive). The result in test [7] was inactive. Moreover, the max response was 6.91% in test [9] (setting [11]) and 13.2% in test [9] (setting [12]).
`O=C(c1csnn1)N1CCC2(CC1)CN(Cc1cc(C(F)(F)F)cc(C(F)(F)F)c1)C2`: the Potency is > 11.4 µM (inactive) in test [1] and > 46 µM (inactive) in [6]. For the same compound, the activity change, negative = inhibition in [2] is 15.8% (inactive); in test [4] it was -21.8% (inactive); in [9], -4.63% (inactive). Besides, the Potency entry in [3], in test [8] and in test [10] was “inactive” throughout. Also, the activity, negative = inhibition in test [5] is 3.59% (inactive). The result in [7] was inactive. Further, the max response was 8.43% in [9] (setting [11]) and 5.85% in test [9] (setting [12]).
For the compound `COc1ccc(C(=O)N2CCC3(CC2)CN(C(=O)NC(C)C)C3)cc1`, the Potency is > 11.4 µM (inactive) in [1] and > 46 µM (inactive) in [6]. The values for the activity change, negative = inhibition in [2], in test [4] and in [9] were -5.05% (inactive), 12.7% (inactive) and -0.224% (inactive), respectively. Moreover, the Potency result in [3], in test [8] and in [10] was “inactive” in each case. Besides, the activity, negative = inhibition in test [5] is 0.0305% (inactive). Besides, the result in test [7] was inactive. Also, the figures for the max response in test [9] (setting [11]) and in test [9] (setting [12]) were -1.09% and 0.517%, respectively.
As to `COC(=O)N1CCC2(CC1)CN(C(=O)Nc1ccccc1)C2`, the values for the Potency in [1] and in [6] were > 11.4 µM (inactive) and > 46 µM (inactive), respectively. In addition, the activity change, negative = inhibition in test [2] is -8.08% (inactive); in test [4] it was 8.68% (inactive); in test [9] it was 5.14% (inactive). Also, the Potency entry in test [3], in test [8] and in test [10] was “inactive” each time. In test [5], the activity, negative = inhibition was 1.2% (inactive). For the same compound, the result in [7] was inactive. Moreover, the max response in test [9] (setting [11]) is -14.6%; in [9] (setting [12]), -8.35%.
For the compound `COC(=O)N1CCC2(CC1)CN(c1cccc(-c3ccccc3)c1)C2`, the results for the Potency in test [1] and in test [6] were > 11.4 µM (inactive) and > 46 µM (inactive), respectively. Also, the activity change, negative = inhibition in test [2] is -12.5% (inactive); in test [4] it was -3.27% (inactive); in test [9], 4.36% (inactive). Also, the Potency entry in test [3], in test [8] and in test [10] was “inactive” in each case. The activity, negative = inhibition in test [5] was 4.85% (inactive). Further, the compound was classed as inactive in [7]. The max response in [9] (setting [11]) was determined as 23.2%; in test [9] (setting [12]), 29.4%.

(Values after PubChem BioAssay (NCATS).)
